Experimental data as given in PubChem BioAssay (EPA / NIEHS).
A structure can be active in one record and inactive in another. Active and inactive are the calls of the source. How the source made its calls: active means hit-call score of the fitted dose curve at least 0.9, where 1 is the maximum; inactive means score below 0.9.

Key:
[1] = ATG_CRE_CIS: Attagene CIS-FACTORIAL HepG2 Assay for human cAMP Responsive Element (CRE) binding protein 3 (AID 2282926); settings: HepG2 CRE cis-reporter, Attagene multiplexed mRNA; actives raise or lower the signal
In short: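 Cells carrying cis-regulated reporter constructs respond through their own endogenous factors. After 24 h treatment, RNA is reverse-transcribed, amplified, labelled and sized by capillary electrophoresis; up- and down-regulation are both scored against vehicle.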

[2] = biological target: CCAAT/enhancer-binding protein beta (Homo sapiens) (UniProt P17676); assay: ATG_C_EBP_CIS: Attagene CIS-FACTORIAL HepG2 Assay for human CCAAT/Enhancer Binding Protein (C/EBP) beta (AID 2282927); settings: HepG2 Attagene cis-factorial transcription factor reporter; actives raise or lower the signal
In short: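 Endogenous C/EBPb-driven reporter transcripts measured in transfected human HepG2 cells at 24 h via RT-PCR and capillary electrophoresis of labelled fragments. Activity fitted in both directions relative to DMSO baseline.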

[3] = ATG_CMV_CIS: Attagene CIS-FACTORIAL HepG2 Assay for human CMV (Internal Marker) (AID 2282928); settings: HepG2 CMV promoter reporter, transcription factor profiling; actives raise or lower the signal;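 further: endpoint acts as a background internal control marker rather than a target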
In short: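 24 h chemical treatment, HepG2 with transient multi-reporter transfection; RNA → oligo(dT) RT → PCR → 6-FAM extension → HpaI digest → CE fluorescence. Bidirectional fit, DMSO negative control.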

[4] = biological target: Aryl hydrocarbon receptor (Homo sapiens) (UniProt P35869); assay: ATG_Ahr_CIS: Attagene CIS-FACTORIAL HepG2 Assay for human Aryl Hydrocarbon Receptor (Ahr) (AID 2282930); settings: HepG2 AhR cis-factorial reporter transcription; actives raise or lower the signal
In short: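 Reporter mRNA levels, quantified by RT-PCR and fluorescent capillary electrophoresis, reflect endogenous AhR transcriptional activity in HepG2 cells carrying transfected cis-promoter reporter constructs. Readout at 24 h post-dose; gain or loss fitted against DMSO baseline.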

[5] = ATG_AP_1_CIS: Attagene CIS-FACTORIAL HepG2 Assay for human Activator Protein 1 (AP-1) (AID 2282931); settings: HepG2 Attagene cis-factorial AP-1 reporter mRNA; actives raise or lower the signal
In short: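 Cis-regulated reporter units transiently expressed in HepG2 report endogenous transcription-factor activity. Signal: reporter mRNA at 24 h, via RT-PCR and fluorescent capillary electrophoresis. Endpoint derived by bidirectional fitting, DMSO as negative control.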

[6] = ATG_AP_2_CIS: Attagene CIS-FACTORIAL HepG2 Assay for human Activator Protein 2 (AP-2) (AID 2282932); settings: HepG2 AP-2 cis-reporter, Attagene transcription factor profiling; actives raise or lower the signal
In short: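 Transiently transfected HepG2 cells are exposed to chemical for 24 h. Reporter transcripts are then measured as fluorescence following RT-PCR and capillary separation, and gain- or loss-of-signal is fitted relative to DMSO.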

[7] = ATG_BRE_CIS: Attagene CIS-FACTORIAL HepG2 Assay for human Bone Morphogenetic Protein (BMP) Response Element (BRE) (AID 2282933); settings: HepG2 BMP response element reporter, Attagene transcription factor profiling; actives raise or lower the signal
In short: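 Transient MRTU transfection of human HepG2 liver cells; 24 h compound treatment; total RNA isolated, reverse-transcribed, PCR-amplified, 6-FAM labelled, HpaI-cut, capillary electrophoresis. DMSO = negative control/baseline, bidirectional fit.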

[8] = biological target: Retinoic acid receptor alpha (Homo sapiens) (UniProt P10276); assay: ATG_DR5_RAR_CIS: Attagene CIS-FACTORIAL HepG2 Assay for human Retinoic Acid Receptor Alpha (RARE), DR5 submotif (AID 2282934); settings: HepG2 Attagene cis-factorial RARE DR5 reporter, mRNA; actives raise or lower the signal;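 on AC50: reporter responds to endogenous RAR alpha beta and gamma in HepG2 not RARA alone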
In short: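 Reporter transcripts from a DR5-regulated unit, measured via RT-PCR plus capillary electrophoresis, reflect endogenous RAR activity in transiently transfected human HepG2 liver cells. Exposure lasted 24 h; gain or loss of signal scored against DMSO.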

[9] = biological target: Transcription factor E2F1 (Homo sapiens) (UniProt Q01094); assay: ATG_E2F_CIS: Attagene CIS-FACTORIAL HepG2 Assay for human E2F Transcription Factor 1 (AID 2282935); settings: HepG2 Attagene cis-reporter, E2F reporter RNA transcripts; actives raise or lower the signal
In short: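 Fluorescent RT-PCR products, digested with HpaI for 2 h at 37 C, are separated by capillary electrophoresis. Source RNA comes from transfected HepG2 cultures treated for 24 h.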

[10] = ATG_E_Box_CIS: Attagene CIS-FACTORIAL HepG2 Assay for human Enhancer Box (E-box) (AID 2282936); settings: HepG2 E-box cis-reporter transcription, actives raise or lower the signal
In short: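 Fluorescent reporter fragments separated by capillary electrophoresis gave the signal; mRNA came from HepG2 cells transfected with cis-element reporters and treated 24 h. Curves fitted bidirectionally relative to DMSO controls.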

[11] = ATG_M_61_CIS: Attagene CIS-FACTORIAL HepG2 Assay for M61 Transcription Factor (Internal Marker) (AID 2282937); settings: HepG2 Attagene CIS-FACTORIAL M61 internal marker reporter; actives raise or lower the signal
In short: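 Background-control endpoint: HepG2 cells with cis-regulated reporter constructs, 24 h exposure, reporter mRNA detected via fluorescent primer extension and capillary electrophoresis; values from bidirectional fitting with DMSO baseline.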

[12] = ATG_EGR_CIS: Attagene CIS-FACTORIAL HepG2 Assay for human Early Growth Response 1 (EGR1) (AID 2282938); settings: HepG2 Attagene CIS-FACTORIAL EGR reporter mRNA; actives raise or lower the signal
In short: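 Endpoint derived by bidirectional fitting versus DMSO vehicle. Method: cis-promoter reporter units transfected into HepG2, 24 h dosing, RNA isolation, RT-PCR with 6-FAM primer extension and HpaI digestion, then capillary electrophoresis fluorescence detection.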

[13] = ATG_DR4_LXR_CIS: Attagene CIS-FACTORIAL HepG2 Assay for human Liver X Receptor (LXR), DR4 submotif (AID 2282929); settings: HepG2 Attagene DR4 cis-reporter, mRNA transcription; actives raise or lower the signal
In short: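 DR4 cis-reporter in HepG2, 24 h exposure. Detection: RT-PCR, 6-FAM labelling, CE fragment analysis. Endpoint fitted bidirectionally, DMSO = baseline.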

Measured: AC50

Chain of Transcription factor E2F1 (Homo sapiens) (Q01094 whole entry, looked up): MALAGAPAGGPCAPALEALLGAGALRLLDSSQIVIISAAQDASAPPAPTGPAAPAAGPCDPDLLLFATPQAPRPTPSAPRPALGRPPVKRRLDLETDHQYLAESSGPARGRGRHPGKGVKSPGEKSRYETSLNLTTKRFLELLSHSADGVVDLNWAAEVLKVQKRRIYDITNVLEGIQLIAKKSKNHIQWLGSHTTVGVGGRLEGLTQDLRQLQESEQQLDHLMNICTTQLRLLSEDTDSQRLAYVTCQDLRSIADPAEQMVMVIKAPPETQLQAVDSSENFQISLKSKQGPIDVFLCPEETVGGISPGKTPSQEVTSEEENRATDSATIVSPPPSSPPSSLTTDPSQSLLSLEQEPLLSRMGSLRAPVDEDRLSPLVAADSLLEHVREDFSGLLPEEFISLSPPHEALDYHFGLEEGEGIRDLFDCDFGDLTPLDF
Chain of Aryl hydrocarbon receptor (Homo sapiens) (P35869 whole entry, looked up): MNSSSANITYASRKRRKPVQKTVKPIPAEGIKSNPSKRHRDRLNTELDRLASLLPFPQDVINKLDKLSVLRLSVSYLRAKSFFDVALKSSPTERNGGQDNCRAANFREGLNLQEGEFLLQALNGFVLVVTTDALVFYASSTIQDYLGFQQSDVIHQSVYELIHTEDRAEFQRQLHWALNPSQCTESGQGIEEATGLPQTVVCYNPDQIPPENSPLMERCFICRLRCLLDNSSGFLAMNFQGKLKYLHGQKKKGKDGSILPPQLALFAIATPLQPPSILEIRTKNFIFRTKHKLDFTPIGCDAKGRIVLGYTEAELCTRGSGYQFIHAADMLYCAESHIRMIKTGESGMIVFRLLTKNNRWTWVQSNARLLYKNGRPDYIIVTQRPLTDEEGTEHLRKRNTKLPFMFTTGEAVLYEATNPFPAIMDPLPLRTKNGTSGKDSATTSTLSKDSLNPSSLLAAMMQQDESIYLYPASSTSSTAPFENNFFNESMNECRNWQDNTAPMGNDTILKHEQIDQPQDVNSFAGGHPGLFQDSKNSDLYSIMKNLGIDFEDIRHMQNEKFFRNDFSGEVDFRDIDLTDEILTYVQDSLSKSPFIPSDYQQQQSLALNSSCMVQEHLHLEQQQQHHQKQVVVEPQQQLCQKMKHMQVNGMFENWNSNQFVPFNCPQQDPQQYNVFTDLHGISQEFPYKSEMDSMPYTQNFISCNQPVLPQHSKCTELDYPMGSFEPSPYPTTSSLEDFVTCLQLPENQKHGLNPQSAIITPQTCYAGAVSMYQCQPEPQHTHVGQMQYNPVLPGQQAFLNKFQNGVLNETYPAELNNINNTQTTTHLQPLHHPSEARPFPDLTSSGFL
Chain of Retinoic acid receptor alpha (Homo sapiens) (P10276 whole entry, looked up): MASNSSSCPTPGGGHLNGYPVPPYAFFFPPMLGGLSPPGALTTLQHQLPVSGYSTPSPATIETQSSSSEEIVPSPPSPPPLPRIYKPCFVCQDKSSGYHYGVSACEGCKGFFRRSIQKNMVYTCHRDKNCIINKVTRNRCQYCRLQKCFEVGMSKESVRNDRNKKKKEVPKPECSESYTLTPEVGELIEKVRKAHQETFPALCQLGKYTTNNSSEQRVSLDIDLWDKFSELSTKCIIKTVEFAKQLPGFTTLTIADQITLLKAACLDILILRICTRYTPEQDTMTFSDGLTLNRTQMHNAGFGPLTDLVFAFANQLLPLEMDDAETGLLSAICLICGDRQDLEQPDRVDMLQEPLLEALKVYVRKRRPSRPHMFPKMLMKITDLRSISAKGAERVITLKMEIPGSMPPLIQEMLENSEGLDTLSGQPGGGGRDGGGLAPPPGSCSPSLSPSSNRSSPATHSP
Chain of CCAAT/enhancer-binding protein beta (Homo sapiens) (P17676 whole entry, looked up, the tested form may be a part): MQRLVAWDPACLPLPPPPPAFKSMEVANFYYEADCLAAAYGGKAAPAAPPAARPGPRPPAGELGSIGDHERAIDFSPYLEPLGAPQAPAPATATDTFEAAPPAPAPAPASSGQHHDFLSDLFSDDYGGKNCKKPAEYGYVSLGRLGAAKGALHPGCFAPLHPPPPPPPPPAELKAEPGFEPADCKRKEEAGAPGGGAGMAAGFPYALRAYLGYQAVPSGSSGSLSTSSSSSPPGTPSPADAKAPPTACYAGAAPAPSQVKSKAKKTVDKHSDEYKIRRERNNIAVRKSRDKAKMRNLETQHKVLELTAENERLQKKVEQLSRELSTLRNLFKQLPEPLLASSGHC

CC(C=O)Cc1ccc2c(c1)OCO2 (stereo not given)
not listed: [13]
inactive: all other assays above

C1CCC(C2CCCCC2)CC1
active: [3] 86.2 µM
not listed: [10] | [11] | [13]
inactive: all other assays above

O=C(Nc1ccc(Br)cc1)c1cc(Br)cc(Br)c1O
active: [4] 0.63 µM | [7] 13.3 µM | [8] 4.76 µM | [12] 52.9 µM
not listed: [5] | [10]
inactive: all other assays above

OC(c1ccc(Cl)cc1)(c1ccc(Cl)cc1)c1cccnc1
active: [2] 11.1 µM
not listed: [13]
inactive: all other assays above

Cc1cccc(N=Nc2ccc(N(C)C)cc2)c1
active: [4] 8.37 µM
not listed: [5] | [8] | [13]
inactive: all other assays above

Cc1cccc(OP(=O)(Oc2cccc(C)c2)Oc2cccc(C)c2)c1
not listed: [7] | [12] | [13]
inactive: all other assays above

FC(F)OCC(F)(F)C(F)(F)F
not listed: [5] | [13]
inactive: all other assays above

C=CCCl
not listed: [13]
inactive: all other assays above

Cc1cc(SCc2sc(-c3ccc(C(F)(F)F)c(F)c3)nc2C)ccc1OCC(=O)O
active: [13] 23.8 µM | [6] 51.2 µM | [12] 26.3 µM
not listed: [3] | [7]
inactive: all other assays above

CCCCCCCCCCCCOS(=O)(=O)O
active: [13] 49.3 µM
inactive: [1] | [2] | [13] | [5] | [6] | [7] | [9] | [10] | [11]

CC(=O)CN(CC(C)=O)N=O
not listed: [3] | [7]
inactive: all other assays above
